Rows were chosen to be rich in hits. Some 7.8% of all compounds tested hit in one or more screens of this group.
HCMV antiviral: inhibitors of human cytomegalovirus; 4.5% of 410,000 active; activity change, negative = inhibition, % at 57.5 µM; HFF cells, HCMV-luciferase reporter, 72 h; hits give low values; in the data active = activity change below about -60%; inconclusive = no clear call, values can overlap the other calls; inactive = above about -39%
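Human foreskin fibroblasts infected with luciferase-reporter HCMV at MOI 1 PFU/cell, compounds at two doses. Luciferase measured 72 h post infection; normalized to buffer-only basal and Salinomycin (10uM) controls.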
MARV entry inh: blocks Marburg virus binding to or entry into cells; Potency, µM (doses to about 37.8 µM), for the others: top-dose activity change, negative = inhibition, hits mostly inhibitors; Marburg virus pseudotyped entry inhibition, cell reporter; AID 540276; 1.8% of 300,000 active; calls by dose curve; tested in HEK293 cells; also: potency is read from the fitted curve at half-maximal effect
LASV entry inh: inhibitors of Lassa virus binding or cell entry. Lassa virus pseudotype entry inhibition, cell reporter. Potency, µM (doses to about 37.9 µM), without a hit: top-dose activity change, negative = inhibition, hits mostly inhibitors. AID 540256. 1.2% of 300,000 active; calls by dose curve; tested in HEK293 cells; also: potency is read from the fitted curve at half-maximal effect; nearly all actives have a fitted effect of over 50% in size
HCV inh: HCV inhibition; Huh7.5.1 HCVcc-Cre infection, luciferase reporter, 44 h; Potency, µM (titrated, usually from 41.8 µM), without a hit: at the highest dose activity change, negative = inhibition, hits mostly inhibitors; 3.4% of 340,000 active; AID 651820; active = well fitted inhibition curve with a large enough effect; inconclusive = small, poorly fitted or top-dose-only effect, or another doubt; inactive = no such curve, though single readings can be large or run the other way; also: potency is read from the fitted curve at half-maximal effect
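Whole-lifecycle infectious HCVcc-Cre system; cells 1,000/well, compound then virus (~0.5 moi) added 4 h after plating, 44 h culture. Luciferase read 15 sec following 15 min substrate incubation, room temp.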
VACV Venus inh: inhibitors of vaccinia virus (Venus reporter). Vaccinia virus Venus reporter expression, fluorescence. Potency, µM (series often up to 36.5 µM), inactives show at the top dose activity change, negative = inhibition, most hits filed as inhibitors. 0.46% of 330,000 active; calls by dose curve; tested in A549 cells; also: potency is read from the fitted curve at half-maximal effect; nearly all actives have a fitted effect of over 30% in size
Vaccinia mCherry: vaccinia inhibition (mCherry reporter); Vaccinia virus mCherry reporter infection, fluorescence; Potency, µM (series often up to 36.5 µM), without a hit: top-dose activity change, negative = inhibition, usual class: inhibitors; 0.63% of 310,000 active; AID 720579; calls by dose curve; tested in A549 cells; also: potency is read from the fitted curve at half-maximal effect; nearly all actives have a fitted effect of over 35% in size
* marks the source's active call; other numbers are inactive results; i = inactive; ? = inconclusive; . = not tested or not shown; ! = not active in a repeat; [ ] = another dose, or the depositor's remark. % is scaled to controls: 0 for no effect and ±100 for the full control effect.

SMILES	HCMV antiviral	MARV entry inh	LASV entry inh	HCV inh	VACV Venus inh	Vaccinia mCherry
N#C/C(=C\c1ccc(O)cc1)C(=O)O	-73*!	.	.	1.1µM*	-18%	10%
Cn1cccc1-c1cc(C(=O)N/N=C/c2cc(Br)ccc2O)[nH]n1	-95*	?	?	5µM*	-10%	?
O=Cc1cn(-c2ccccc2)nc1-c1ccc(F)cc1	-3	.	.	0%	.	.
O=C(Cn1c(SCc2ccc(F)cc2)nc2cccnc21)Nc1ccccc1F	7	.	?	.	-7%	7%
COc1ccc(CCC(=O)Nc2ccc(OC)c(S(=O)(=O)N3CCCCC3)c2)cc1OC	-20	.	.	10µM*	.	.
CN(C)c1ccc(C=Nc2ccccc2C(N)=O)cc1	44	15µM*	?	-2%	.	.
CCCn1c(SCC(=O)Nc2cc(Cl)ccc2Cl)n[nH]c1=O	13	?	?	-26%	19%	i
CCN(Cc1ccccc1)S(=O)(=O)c1ccc(F)c(C(=O)Nc2cc(C(F)(F)F)ccc2Cl)c1	-9	.	-2%[46.1 µM]	.	-8%	i
COc1cc2nc(N(CCCN(C)C)C(=O)c3ccc(S(=O)(=O)N4CCc5ccccc54)cc3)sc2cc1OC	9	?	?	?	-12%	i
Cc1c(NC(=O)/C=C/c2cn(-c3ccccc3)nc2-c2ccc(F)cc2)c(=O)n(-c2ccccc2)n1C	0	-1%	.	11µM*	-16%	?
CCCCCCn1c(=O)c(C(=O)Nc2cnccn2)c(O)c2ccccc21	-38	?	?	?	-8%	i
Cc1cc2c(cc1C)N(C(=O)CSC1=NCCS1)C(C)(C)c1ssc(=S)c1-2	-72*	-42%	-31%[14.3 µM]	?	-10%	-21%
CCCCNC(=S)NCc1ccc2[nH]c(C)cc2c1	2	9%	?	?	-2%	i
CCCCNc1nc2c(S(=O)(=O)c3ccc(Cl)cc3)nnn2c2ccsc12	12	.	0%[46.1 µM]	.	-18%	-19%
COc1cc(OC)c(/C=C/c2nc3ccccc3o2)c(OC)c1	.	.	.	.	-10%	-12%
CN=c1scc(-c2ccco2)n1/N=C/c1ccc(O)c(O)c1	68	?	?	2.5µM*	-26%	-25%
COc1cccc([C@@H]2Oc3ccc(OC)cc3C[C@@H]2OC(=O)N[C@H]2CCCc3ccccc32)c1	.	3%[14.2 µM]	.	.	.	.
CCN(CC)C(=O)C1CCCN(c2ncnc3c2cnn3-c2ccc(Cl)cc2)C1 (stereo not drawn)	-68*	.	.	?	?	i
CC1CCC(NC(=O)c2ccc3c(c2)S(=O)(=O)c2ccccc2C3=O)CC1 (stereo not drawn)	-67*	.	.	-10%	-16%	?
COc1cccc(/C=N/N2C(=O)CSC2=S)c1O	105	?	8%	9%	63%	35%
O=c1[nH]c2cc([N+](=O)[O-])cc(Cl)c2c2ccccc12	-35	.	.	.	-2%	?
COC(=O)C1=C(c2ccccc2OCc2ccccc2)C[C@@H]2CC[C@H]1N2C(=O)NC1CCN(Cc2ccccc2)CC1	-28	.	.	?	?	?
COc1ccc(Cn2c(-c3ccc(Br)cc3)c[n+]3ccccc23)cc1	-97*	.	.	-11%	.	.
CC(=O)C1=C(C)N(Cc2ccccc2)C(=O)N[C@H]1c1ccc(Br)cc1	.	0%[14.2 µM]	.	.	.	.
COc1ccc(S(=O)(=O)Nc2ccc3oc4c(c3c2)C(=O)CC(C)(C)C4)cc1	-10	10%[46.1 µM]	?	.	5%	-10%
SMILES	HCMV antiviral	MARV entry inh	LASV entry inh	HCV inh	VACV Venus inh	Vaccinia mCherry
O=C(c1ccc2c(=O)n(Cc3ccco3)c(=S)[nH]c2c1)N1CCN(Cc2ccc3c(c2)OCO3)CC1	.	.	.	.	?	-22%
Cc1nn(C)cc1/C=N/NC(=S)Nc1ccccc1	21	7.3µM*	-12%	?	.	.
COc1ccccc1OCC(=O)Nc1sc2c(c1C(=O)NCC1CCCO1)CCC2 (stereo not drawn)	?	?	-7%	0.89µM*	-9%	-16%
COc1ccccc1CCC(=O)Nc1ccc(OC)c(S(=O)(=O)N2CCCCC2)c1	-9	.	.	11µM*	.	.
CC1(C(=O)NCCc2c[nH]c3ccccc23)CCN1Cc1ccccc1OC(F)F (stereo not drawn)	-96*	.	.	.	1%	?
O=c1[nH]c2ccccc2n1C1CCN(C(c2nnnn2-c2ccc3c(c2)OCCO3)C2CC2)CC1 (stereo not drawn)	?	.	.	.	-24%	-7%
Cc1ccc(N(Cc2cccs2)C(=O)Nc2cccc(Cl)c2)cc1	-4	-1%[46.1 µM]	-8%[46.1 µM]	.	-3%	-6%
Cc1ccc(S(=O)(=O)N2CCCOC2CNC(=O)C(=O)NCCc2c[nH]c3ccccc23)cc1 (stereo not drawn)	-64*	?	?	?	?	?
COc1ccccc1OCC(=O)OC/C(O)=C(\C#N)c1nc2ccccc2[nH]1	-99*	.	.	-12%	.	.
Cc1ccc(CN(Cc2ccco2)c2cnc(S(C)(=O)=O)nc2C(=O)Nc2ccc(Br)cc2)o1	5	?	8%[46.1 µM]	.	-10%	-19%
O=C(NCc1ccc(Cl)cc1Cl)c1cccc(N2CCCS2(=O)=O)c1	-19	-11%[46.1 µM]	-29%[46.1 µM]	.	-11%	-6%
C=CCSc1nc(N)c(C(=O)Nc2ccccc2OC)cc1C(=O)Nc1ccccc1	10	-9%	-25%	-27%	1%	-10%
Cc1cccnc1C(NC(=O)C1CCN(Cc2ccccc2)CC1)c1ccc(F)cc1 (stereo not drawn)	-62*	.	.	.	-8%	i
CCN(CC)C(=O)C1CCCN(c2ncnc3c2cnn3-c2cccc(C)c2)C1 (stereo not drawn)	-37	?	-9%	?	-26%	-14%[1.46 µM]
C=CCNC(=O)c1ccc2c(c1)S(=O)(=O)c1ccccc1C2=O	3	.	.	25µM*	-10%	?
COC(=O)C1=C(c2cccc(OCc3ccccc3)c2)C[C@@H]2CC[C@H]1N2C(=O)NC1CCN(Cc2ccccc2)CC1	7	.	.	10µM*	?	-15%
Cc1ccc(C(=O)NC(=S)Nc2ccc(N3CCOCC3)cc2)cc1C	-24	?	-21%	7.9µM*	-14%	-24%
CC1=NNC(=O)/C1=C\c1cn(-c2ccccc2)nc1-c1ccc(F)cc1	.	8.9µM*	?	4.5µM*	10µM*	10µM*
O=C(N/N=C/c1ccc(OCc2ccc(F)cc2)cc1)c1ccccc1	-12	.	.	-10%	-18%	?
Cc1cccc(Cn2c(SCc3ccc(C(=O)NCCc4ccccc4)cc3)nc3ccncc32)c1	-25	-20%[46.1 µM]	-24%[46.1 µM]	.	?	?
O=c1[nH]c2ccccc2n1C1CCN(C(c2ccccc2OC(F)(F)F)c2nnnn2-c2ccc3c(c2)OCCO3)CC1 (stereo not drawn)	-106*	.	.	.	?	?
COc1cc(C(=O)Nc2nc(-c3cccs3)cs2)cc(OC)c1OC	41	18µM*	10µM*	1.8µM*	-29%	?
O=C1CCC[C@H]2C[C@@H](O)CC[C@]23CCCN13	15	.	.	.	.	.
COC(=O)C1=C(c2ccc(F)cc2OCc2ccccc2)C[C@@H]2CC[C@H]1N2C(=O)NCc1ccc2c(c1)OCO2	-26	.	.	10µM*	?	-29%

Screening results from PubChem.
